The supplement of paper PMC10849652
About 7,900 targets were measured; listed, in parts, are those with a hit and a random draw of the rest. About 0.6% of all pairs of compound and target were hits.

Tests used:
Test in all cases: log2 fold change, soluble protein after heating vs DMSO (PISA); higher = thermal stabilisation; K562 cells, 10 uM, 30 min; active = over 0.2 and 3.5 SD of the protein, either way, in both replicates (recomputed)
[1] = compound: CC1=C(C=C(C=C1)NC(=O)C2=CC(=CC=C2)C(C)(C)C#N)NC3=CC4=C(C=C3)N=CN(C4=O)C
Procedure, shortened: (§1)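 For each measurement, 10 μM compound was applied for 30 min to K562 cells at 2×10^6 cells/mL. Aliquots were heated for 3 min across 48°C-58°C, pooled, and extracted in PBS with 0.5% NP-40 at 4°C; the supernatant after 21,000xg for 90 min was soluble protein. This was quantified by TMTpro 16plex LC-MS/MS with channel sums equalised, and thermal stability was reported relative to control samples from duplicates, on a log2 fold-change scale.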

[2] = compound: CC1=C(C=C(C=C1)NC(=O)C2=CC(=CC=C2)N(C)C)NC(=O)C3=CC=C(C=C3)O
Procedure, shortened: as §1

[3] = compound: CC1=CC=C(C=C1)SC2=C3C=C(SC3=CN=C2)C(=O)N
Procedure, shortened: as §1

[4] = compound: CC1=NC(=CC=C1)C2=C(N=C(N2)C(C)(C)C)C3=CC4=NC=CN=C4C=C3
Procedure, shortened: as §1

Nexturastat A = compound: CCCCN(Cc1ccc(C(=O)NO)cc1)C(=O)Nc1ccccc1 [Nexturastat A]
Procedure, shortened: as §1

vemurafenib = compound: CCCS(=O)(=O)Nc1ccc(F)c(C(=O)c2c[nH]c3ncc(-c4ccc(Cl)cc4)cc23)c1F [vemurafenib]
Procedure, shortened: as §1

[5] = compound: CCCS(=O)(=O)Nc1ccc(F)c(C(=O)c2c[nH]c3ncc(Cl)cc23)c1F
Procedure, shortened: as §1

[6] = compound: CCCc1cc(C)[nH]c(=O)c1CNC(=O)c1cc(-c2ccnc(N3CCN(C)CC3)c2)cc2c1cnn2C(C)C
Procedure, shortened: as §1

givinostat = compound: CCN(CC)Cc1ccc2cc(COC(=O)Nc3ccc(C(=O)NO)cc3)ccc2c1 [givinostat]
Procedure, shortened: as §1

barasertib = compound: CCN(CCCOc1ccc2c(Nc3cc(CC(=O)Nc4cccc(F)c4)[nH]n3)ncnc2c1)CCOP(=O)(O)O [barasertib]
Procedure, shortened: as §1

Measured: log2 fold change

GEMIN5 (UniProt Q8TEQ6)
inactive: [1] 0.035 | [2] -0.038 | [3] 0.009 | [4] -0.013 | Nexturastat A -0.004 | vemurafenib 0.015 | [5] 0.093 | [6] 0.018 | givinostat -0.1 | barasertib 0.019

IFT74 (UniProt Q96LB3)
Chain of UniProt Q96LB3 (Q96LB3 whole entry, looked up): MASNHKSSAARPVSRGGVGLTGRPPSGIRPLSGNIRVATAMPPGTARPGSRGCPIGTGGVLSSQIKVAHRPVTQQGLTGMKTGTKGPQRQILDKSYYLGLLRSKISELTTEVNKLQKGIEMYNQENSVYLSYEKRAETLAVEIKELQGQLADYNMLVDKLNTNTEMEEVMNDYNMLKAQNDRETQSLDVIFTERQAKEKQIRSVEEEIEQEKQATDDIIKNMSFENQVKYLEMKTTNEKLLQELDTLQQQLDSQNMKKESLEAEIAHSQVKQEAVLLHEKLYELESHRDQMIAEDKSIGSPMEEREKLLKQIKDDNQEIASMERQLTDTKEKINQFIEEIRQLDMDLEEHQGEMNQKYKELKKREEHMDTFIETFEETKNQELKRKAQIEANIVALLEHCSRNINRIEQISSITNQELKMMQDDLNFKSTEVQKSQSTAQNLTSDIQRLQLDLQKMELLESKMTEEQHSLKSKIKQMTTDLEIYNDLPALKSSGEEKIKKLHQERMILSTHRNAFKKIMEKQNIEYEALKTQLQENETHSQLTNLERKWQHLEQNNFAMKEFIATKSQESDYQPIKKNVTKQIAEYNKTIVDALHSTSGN
active: Nexturastat A 0.746
inactive: [1] -0.086 | [2] -0.044 | [3] -0.01 | [4] -0.084 | vemurafenib -0.059 | [5] 0.005 | [6] -0.007 | givinostat 0.26 | barasertib -0.037

GATD1 (UniProt Q8NB37)
Chain of UniProt Q8NB37 (Q8NB37 whole entry, looked up): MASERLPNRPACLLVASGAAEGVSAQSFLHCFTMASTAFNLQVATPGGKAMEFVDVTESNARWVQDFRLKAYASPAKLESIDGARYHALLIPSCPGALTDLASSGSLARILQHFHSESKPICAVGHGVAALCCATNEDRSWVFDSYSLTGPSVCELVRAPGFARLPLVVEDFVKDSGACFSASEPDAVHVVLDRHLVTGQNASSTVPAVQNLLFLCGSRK
inactive: [1] 0.054 | [2] -0.041 | [3] -0.023 | [4] -0.108 | Nexturastat A 0.067 | vemurafenib -0.047 | [5] -0.06 | [6] 0.021 | givinostat 0.013 | barasertib 0.024

HMGN2 (UniProt P05204)
inactive: [1] 0.115 | [2] 0.097 | [3] -0.038 | [4] 0.047 | Nexturastat A -0.016 | vemurafenib 0.032 | [5] -0.058 | [6] -0.078 | givinostat -0.019 | barasertib 0.047

GGT7 (UniProt Q9UJ14)
Chain of UniProt Q9UJ14 (Q9UJ14 whole entry, looked up): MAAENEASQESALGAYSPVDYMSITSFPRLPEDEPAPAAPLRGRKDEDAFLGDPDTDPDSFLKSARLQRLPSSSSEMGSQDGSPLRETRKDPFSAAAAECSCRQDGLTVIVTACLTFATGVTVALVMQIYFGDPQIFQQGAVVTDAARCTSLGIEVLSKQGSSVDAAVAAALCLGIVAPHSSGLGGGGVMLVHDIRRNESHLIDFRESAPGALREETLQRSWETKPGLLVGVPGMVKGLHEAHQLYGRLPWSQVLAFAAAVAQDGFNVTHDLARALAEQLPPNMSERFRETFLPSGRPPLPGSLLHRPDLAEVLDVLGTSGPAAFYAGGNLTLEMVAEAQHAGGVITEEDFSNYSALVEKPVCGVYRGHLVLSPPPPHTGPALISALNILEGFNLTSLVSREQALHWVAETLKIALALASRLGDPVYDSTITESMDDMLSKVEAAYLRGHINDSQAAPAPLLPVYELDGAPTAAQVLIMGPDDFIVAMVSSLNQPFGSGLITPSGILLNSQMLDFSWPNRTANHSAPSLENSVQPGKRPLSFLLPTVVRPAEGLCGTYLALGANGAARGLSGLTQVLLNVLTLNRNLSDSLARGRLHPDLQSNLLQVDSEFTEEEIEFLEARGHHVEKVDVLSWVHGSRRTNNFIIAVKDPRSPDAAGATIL
inactive: [1] -0.125 | [2] 0 | [3] 0.07 | [4] -0.008 | Nexturastat A 0.032 | vemurafenib 0.112 | [5] -0.011 | [6] 0.033 | givinostat 0.019 | barasertib 0.061

GTF2E1 (UniProt P29083)
Chain of UniProt P29083 (P29083 whole entry, looked up): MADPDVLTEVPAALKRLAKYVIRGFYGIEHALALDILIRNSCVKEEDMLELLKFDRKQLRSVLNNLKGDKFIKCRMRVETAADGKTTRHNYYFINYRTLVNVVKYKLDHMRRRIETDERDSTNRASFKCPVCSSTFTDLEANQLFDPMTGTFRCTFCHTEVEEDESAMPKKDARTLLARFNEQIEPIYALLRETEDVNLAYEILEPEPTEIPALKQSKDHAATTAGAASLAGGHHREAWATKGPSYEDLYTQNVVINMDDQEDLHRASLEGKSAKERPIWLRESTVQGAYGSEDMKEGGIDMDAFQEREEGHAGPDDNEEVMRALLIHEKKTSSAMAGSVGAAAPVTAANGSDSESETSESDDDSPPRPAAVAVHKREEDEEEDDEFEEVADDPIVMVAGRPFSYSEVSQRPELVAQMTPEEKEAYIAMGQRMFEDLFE
inactive: [1] -0.005 | [2] -0.057 | [3] 0.011 | [4] 0.115 | Nexturastat A 0.024 | vemurafenib 0.05 | [5] 0.082 | [6] -0.006 | givinostat 0.091 | barasertib 0.166

HNRNPH1 (UniProt P31943)
Chain of UniProt P31943 (P31943 whole entry, looked up): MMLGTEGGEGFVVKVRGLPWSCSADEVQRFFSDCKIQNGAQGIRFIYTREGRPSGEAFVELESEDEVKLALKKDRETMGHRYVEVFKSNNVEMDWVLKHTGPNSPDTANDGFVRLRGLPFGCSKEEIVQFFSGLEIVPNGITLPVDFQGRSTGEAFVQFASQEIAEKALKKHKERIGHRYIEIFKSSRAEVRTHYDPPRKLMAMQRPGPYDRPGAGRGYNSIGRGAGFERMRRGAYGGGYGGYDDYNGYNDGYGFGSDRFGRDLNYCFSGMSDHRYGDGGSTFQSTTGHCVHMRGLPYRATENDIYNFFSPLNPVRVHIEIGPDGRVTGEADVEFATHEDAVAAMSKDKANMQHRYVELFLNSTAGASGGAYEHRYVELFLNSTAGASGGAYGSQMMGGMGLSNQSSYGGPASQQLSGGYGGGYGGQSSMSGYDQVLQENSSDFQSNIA
inactive: [1] 0.077 | [2] -0.044 | [3] 0.005 | [4] 0.047 | Nexturastat A 0.201 | vemurafenib 0.086 | [5] 0.144 | [6] 0.029 | givinostat 0.115 | barasertib 0.05

GPAT4 (UniProt Q86UL3)
Chain of UniProt Q86UL3 (Q86UL3 whole entry, looked up): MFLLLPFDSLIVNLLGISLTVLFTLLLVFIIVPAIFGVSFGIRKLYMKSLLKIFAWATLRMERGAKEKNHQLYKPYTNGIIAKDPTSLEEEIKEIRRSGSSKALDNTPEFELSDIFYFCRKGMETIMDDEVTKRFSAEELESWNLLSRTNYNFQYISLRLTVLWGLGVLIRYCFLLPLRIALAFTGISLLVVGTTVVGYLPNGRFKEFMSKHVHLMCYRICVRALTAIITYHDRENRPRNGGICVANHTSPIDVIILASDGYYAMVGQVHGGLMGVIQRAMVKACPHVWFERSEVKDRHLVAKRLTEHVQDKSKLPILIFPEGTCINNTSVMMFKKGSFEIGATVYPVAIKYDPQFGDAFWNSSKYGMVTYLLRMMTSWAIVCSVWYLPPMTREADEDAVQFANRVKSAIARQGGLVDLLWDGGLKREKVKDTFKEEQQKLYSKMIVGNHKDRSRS
inactive: [1] 0.05 | [2] -0.004 | [3] 0.014 | [4] -0.004 | Nexturastat A -0.004 | vemurafenib 0.036 | [5] 0.027 | [6] 0.019 | givinostat -0.024 | barasertib 0.027

FDFT1 (UniProt P37268)
Chain of UniProt P37268 (P37268 whole entry, looked up): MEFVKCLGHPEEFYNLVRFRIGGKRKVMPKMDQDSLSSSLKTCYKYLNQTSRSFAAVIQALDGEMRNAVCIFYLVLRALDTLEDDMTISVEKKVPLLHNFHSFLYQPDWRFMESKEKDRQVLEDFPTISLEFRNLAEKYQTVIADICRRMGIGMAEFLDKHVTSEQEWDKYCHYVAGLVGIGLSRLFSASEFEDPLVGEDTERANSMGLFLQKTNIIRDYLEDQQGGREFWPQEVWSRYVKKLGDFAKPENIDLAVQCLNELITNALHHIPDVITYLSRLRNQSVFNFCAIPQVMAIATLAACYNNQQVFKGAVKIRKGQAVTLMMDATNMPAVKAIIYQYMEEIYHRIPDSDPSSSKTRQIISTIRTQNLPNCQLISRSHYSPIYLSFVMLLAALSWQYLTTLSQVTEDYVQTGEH
inactive: [1] -0.008 | [2] 0.01 | [3] 0.063 | [4] -0.034 | Nexturastat A 0.01 | vemurafenib 0 | [5] 0.092 | [6] 0.1 | givinostat -0.018 | barasertib 0.009

FUCA1 (UniProt P04066)
Chain of UniProt P04066 (P04066 whole entry, looked up): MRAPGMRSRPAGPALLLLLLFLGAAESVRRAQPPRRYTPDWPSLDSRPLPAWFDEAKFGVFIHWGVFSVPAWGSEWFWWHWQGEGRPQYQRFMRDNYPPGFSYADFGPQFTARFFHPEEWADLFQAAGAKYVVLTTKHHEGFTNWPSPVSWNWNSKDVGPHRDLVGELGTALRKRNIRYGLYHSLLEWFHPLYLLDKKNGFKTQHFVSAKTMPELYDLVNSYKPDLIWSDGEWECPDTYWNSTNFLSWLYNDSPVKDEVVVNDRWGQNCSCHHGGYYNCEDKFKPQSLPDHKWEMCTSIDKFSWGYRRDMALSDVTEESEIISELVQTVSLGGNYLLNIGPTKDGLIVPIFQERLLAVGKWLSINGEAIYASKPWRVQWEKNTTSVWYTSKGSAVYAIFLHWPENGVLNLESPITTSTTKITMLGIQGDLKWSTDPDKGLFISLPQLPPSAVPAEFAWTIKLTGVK
inactive: [1] 0.03 | [2] 0.009 | [3] 0.021 | [4] 0.092 | Nexturastat A -0.054 | vemurafenib -0.007 | [5] 0.066 | [6] -0.016 | givinostat 0 | barasertib 0.012

GCC2 (UniProt Q8IWJ2)
inactive: [1] -0.004 | [2] -0.012 | [3] -0.016 | [4] -0.031 | vemurafenib 0.025 | [5] 0.01 | [6] 0.073 | givinostat 0.05 | barasertib -0.037
active: Nexturastat A 0.322

FAT1 (UniProt Q14517)
inactive: [1] -0.036 | [2] -0.218 | [3] -0.029 | [4] 0.053 | Nexturastat A 0.104 | vemurafenib -0.199 | [5] -0.051 | [6] -0.067 | givinostat 0.044 | barasertib 0.045

GALNT1 (UniProt Q10472)
Chain of UniProt Q10472 (Q10472 whole entry, looked up): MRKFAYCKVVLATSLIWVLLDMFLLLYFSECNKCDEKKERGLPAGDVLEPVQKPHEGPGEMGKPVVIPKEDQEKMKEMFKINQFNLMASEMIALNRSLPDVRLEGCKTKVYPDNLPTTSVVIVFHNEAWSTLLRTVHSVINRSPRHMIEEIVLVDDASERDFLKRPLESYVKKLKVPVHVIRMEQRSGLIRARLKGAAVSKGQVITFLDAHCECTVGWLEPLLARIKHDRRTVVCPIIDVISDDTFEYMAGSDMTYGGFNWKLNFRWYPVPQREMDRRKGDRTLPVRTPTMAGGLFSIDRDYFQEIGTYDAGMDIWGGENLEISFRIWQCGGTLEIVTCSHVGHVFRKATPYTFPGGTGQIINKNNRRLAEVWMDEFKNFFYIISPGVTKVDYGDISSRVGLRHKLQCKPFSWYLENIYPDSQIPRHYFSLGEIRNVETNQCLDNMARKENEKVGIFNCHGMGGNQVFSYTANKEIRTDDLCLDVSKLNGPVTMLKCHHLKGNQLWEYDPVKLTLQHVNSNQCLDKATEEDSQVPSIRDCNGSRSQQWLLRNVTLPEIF
inactive: [1] -0.004 | [2] 0 | [3] 0.03 | [4] 0.067 | Nexturastat A 0.001 | vemurafenib 0.02 | [5] -0.021 | [6] -0.055 | givinostat 0.003 | barasertib 0.007

HMGN1 (UniProt P05114)
Chain of UniProt P05114 (P05114 whole entry, looked up): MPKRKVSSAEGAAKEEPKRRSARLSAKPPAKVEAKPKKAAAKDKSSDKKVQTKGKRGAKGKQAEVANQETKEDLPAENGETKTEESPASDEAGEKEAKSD
inactive: [1] 0.056 | [2] 0.027 | [3] -0.048 | [4] 0.078 | Nexturastat A -0.017 | vemurafenib 0.004 | [5] -0.064 | [6] -0.033 | givinostat -0.119 | barasertib -0.06

GBF1 (UniProt Q92538)
inactive: [1] -0.049 | [2] -0.071 | [3] -0.012 | [4] -0.028 | Nexturastat A 0.078 | vemurafenib 0.028 | [5] 0.059 | [6] 0.014 | givinostat 0.07 | barasertib 0.028
